The supplement of paper PMC12808144
A number with no mark means an inactive call.

tested on: Mel-DCC-11-R; experiment: cell viability relative to DMSO control (fraction of DMSO control); higher = less cytotoxic, active = 0.8 or less; conditions: 1 µM; 120 h; vemurafenib co-treatment 0 µM
Method: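 Same 315-drug TargetMol library at 1 µM in duplicate, 120 h, ATPlite luminescence normalised to DMSO controls, on the vemurafenib-resistant subline Mel-DCC-11-R cultured alone or with 8 µM vemurafenib co-treatment (Mel-DCC-11-R + V).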

Compound	cell viability
O=C(O)CCCc1ccc(N(CCCl)CCCl)cc1 [Chloroambucil]	0.906
CCC1(c2ccc(N)cc2)CCC(=O)NC1=O (stereo unspecified) [Aminoglutethimide]	1.08
CC(O)(CS(=O)(=O)c1ccc(F)cc1)C(=O)Nc1ccc(C#N)c(C(F)(F)F)c1 (stereo unspecified) [Bicalutamide]	1.02

same assay, conditions: 1 µM; 120 h; vemurafenib co-treatment 8 µM

Compound	cell viability
O=C(O)CCCc1ccc(N(CCCl)CCCl)cc1 [Chloroambucil]	1.11
CCC1(c2ccc(N)cc2)CCC(=O)NC1=O (stereo unspecified) [Aminoglutethimide]	1.04
CC(O)(CS(=O)(=O)c1ccc(F)cc1)C(=O)Nc1ccc(C#N)c(C(F)(F)F)c1 (stereo unspecified) [Bicalutamide]	1.12
